For test [1], the target named is Cytochrome P450 2C9 (Homo sapiens) (UniProt P11712). The experiment in a line: qHTS Assay for Inhibitors and Substrates of Cytochrome P450 2C9 (AID 883). Note: nearly all actives have a fitted effect of over 60% in size. In outline: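 Turnover of Luciferin-H (100uM, KM) by 10nM human CYP2C9 was measured over 60 min at 37C with NADPH regeneration; inhibitors and some substrates reduce luminescence. Data normalized to sulphaphenazole 57uM.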
(Quantitative high-throughput screening tests each substance at several concentrations.)

Test [2] addresses Lethal(3)malignant brain tumor-like protein 1 (Homo sapiens) (UniProt Q9Y468). In words: qHTS Assay for the Inhibitors of L3MBTL1: Hit Validation (AID 540279). Note: potency is the fitted concentration of half-maximal effect; nearly all actives have a fitted effect of over 70% in size. The note with it: L3MBTL1 methyl-lysine binding inhibition, biochemical qHTS. In outline: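 AlphaScreen displacement: 50 nM L3MBTL1 bound to 75 nM biotin-H3K9me1 peptide for 30 min, compound added for 30 min at room temperature, then beads at 10 ug/mL final for 30 min in the dark. Cefsulodin titration served as intraplate control.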

Test [3] addresses DNA polymerase kappa (Homo sapiens) (UniProt Q9UBT6). In words: qHTS for Inhibitors of Polymerase Kappa: Confirmatory Assay for Cherry-picked Compounds (AID 720501). Note: potency is the fitted concentration of half-maximal effect. Particulars: purified Pol-kappa, fluorescent strand-displacement substrate. In outline: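 Strand-displacement fluorescence read-out: TAMRA reporter released from a BHQ-2-quenched template, measured at 525/598 nm over a 10 min kinetic window. Substrate was 50 nM final; enzyme was 10 nM Pol-kappa, preincubated 15 min at room temperature with compound.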

The target of test [4] is DNA polymerase eta (Homo sapiens) (UniProt Q9Y253). In words: qHTS for Inhibitors of Polymerase Eta: Confirmatory Assay for Cherry-picked Compounds (AID 720502). Note: potency is the fitted concentration of half-maximal effect. The note with it: Pol eta primer extension, TAMRA/BHQ fluorescence, 10 min. In a few lines:
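Human Pol eta at 10 nM was preincubated with compound for 15 min at room temperature. Reaction was started with TAMRA/BHQ-2-labelled primer-template substrate (50 nM final), with fluorescence read at 0 and 10 min (ex 525, em 598 nm).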

A short description of test [5]: Cell Viability - LYMP2-007 (AID 979).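 Note: potency is the fitted concentration of half-maximal effect; cells exposed to compound for 24 h before reading; nearly all actives have a fitted effect of over 60% in size.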 In a few lines: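 AC50 values come from Hill-equation fits of luminescent intracellular ATP (CellTiter-Glo, 30 min, room temperature) following 24 h compound exposure at 37 C. Cells: LYMP2-007 lymphoblastoid line, 2500 per well, in complete culture medium.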
The nature of test [6]: Cell Viability - LYMP2-008 (AID 980). Note: potency is the fitted concentration of half-maximal effect; nearly all actives have a fitted effect of over 60% in size. In a few lines: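 Cytotoxicity determined from ATP-dependent luciferase luminescence (CellTiter-Glo) following 24 h compound exposure of human lymphoblastoid LYMP2-008 cells at 37 C. Concentration-response data fitted to the Hill equation to give AC50.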
Test [7] in a line: Cell Viability - LYMP2-010 (AID 981). Note: potency is the fitted concentration of half-maximal effect; nearly all actives have a fitted effect of over 55% in size. In a few lines:
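CellTiter-Glo ATP luminescence measured cytotoxicity after 24 h compound exposure at 37 C. LYMP2-010 cells were seeded at 2500/well, with tetraoctylammonium bromide as control; concentration-response curves gave AC50 values by the Hill equation.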

The nature of test [8]: Cell Viability - LYMP2-012 (AID 982).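 Note: cellular ATP by luciferase luminescence where a drop means cytotoxicity; potency is the fitted concentration of half-maximal effect; cells exposed to compound for one day before reading; nearly all actives have a fitted effect of over 55% in size.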
Test [9] can be described thus: Cell Viability - LYMP2-014 (AID 983). Note: potency is the fitted concentration of half-maximal effect; nearly all actives have a fitted effect of over 50% in size. In a few lines:
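Intracellular ATP loss, read by luciferase luminescence, measures acute cytotoxicity after 24 h compound exposure of lymphoblastoid LYMP2-014 cells (2500/well, 37 C). Concentration-response data fitted to the Hill equation for AC50.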

The nature of test [10]: Cell Viability - LYMP2-016 (AID 984). Note: potency is the fitted concentration of half-maximal effect; nearly all actives have a fitted effect of over 55% in size. In a few lines:
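Cells were seeded at 2500 per well and rested 5 hr before a 24 hr compound exposure at 37 C. Viability was then gauged as cellular ATP by luciferase luminescence, with AC50 values fitted to the Hill equation.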

Test [11] is described as follows: Cell Viability - LYMP2-018 (AID 985). Note: potency is the fitted concentration of half-maximal effect; nearly all actives have a fitted effect of over 50% in size. In outline:
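Viability read as CellTiter-Glo luminescence (cellular ATP) after 24 hr compound exposure at 37 C of 2500 LYMP2-018 lymphoblastoid cells/well, pre-plated 5 hr. Hill-equation modelling gave AC50.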

Test [12] in a line: Cell Viability - LYMP2-020 (AID 986). Note: potency is the fitted concentration of half-maximal effect; nearly all actives have a fitted effect of over 55% in size. In outline: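 Cytotoxicity in qHTS format: luminescent ATP readout from CellTiter-Glo after 24 h compound exposure at 37 C in complete medium. LYMP2-020 lymphoblastoid cells were seeded at 2500/well; concentration-response data fitted to the Hill equation for AC50.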
The nature of test [13]: Cell Viability - LYMP2-024 (AID 988). Note: potency is the fitted concentration of half-maximal effect; nearly all actives have a fitted effect of over 60% in size. In outline:
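Cytotoxicity was taken as a decrease in ATP (CellTiter-Glo luminescence) after 24 hr compound exposure at 37 C of LYMP2-024 lymphoblastoid cells, 2500 cells/well. Concentration-response data were fitted to the Hill equation to give AC50.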

A short description of test [14]: Cell Viability - LYMP2-026 (AID 989). Note: potency is the fitted concentration of half-maximal effect; nearly all actives have a fitted effect of over 50% in size. In outline: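 Cytotoxicity read as ATP-dependent luminescence (CellTiter-Glo, 30 min room temperature) after 24 h compound treatment at 37 C. LYMP2-026 lymphoblastoid line seeded at 2500 cells/well; AC50 derived by standard Hill equation.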
Test [15] is described as follows: Cell Viability - LYMP1-002 - Assay at 24 hr (AID 993). Note: potency is the fitted concentration of half-maximal effect. In a few lines:
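qHTS cytotoxicity at 24 h: CellTiter-Glo ATP luminescence in lymphoblastoid line LYMP1-002 incubated with compound at 37 °C. Concentration-response modeled with the Hill equation for AC50; tetraoctylammonium bromide served as positive control.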

A short description of test [16]: Cell Viability - LYMP1-002 - Assay at 40 hr (AID 994). In a few lines: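 Cytotoxicity was read as loss of cellular ATP (CellTiter-Glo luminescence) after 40 hr compound exposure at 37 C of 2500 LYMP1-002 lymphoblastoid cells per well. Concentration-response data were fitted with the standard Hill equation to give AC50.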
Test [17] is described as follows: Cell Viability - LYMP1-002 - Assay at 16 hr (AID 948). Note: potency is the fitted concentration of half-maximal effect. In a few lines:
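Seed 2500 LYMP1-002 cells per well in complete medium and hold 5 hr at 37 C. Add compound across a concentration series and incubate 16 hr at 37 C. Add CellTiter-Glo, wait 30 min at room temperature, read luminescence.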

Test [18] in a line: Cell Viability - LYMP2-004 (AID 966). Note: potency is the fitted concentration of half-maximal effect; nearly all actives have a fitted effect of over 65% in size. In outline:
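AC50 values come from Hill modelling of concentration-dependent loss of intracellular ATP, measured by CellTiter-Glo luminescence. Human LYMP2-004 lymphoblastoid cells (2500/well) were exposed to compound for 24 h at 37 C.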

The nature of test [19]: Cell Viability - LYMP2-009 (AID 968).
The nature of test [20]: Cell Viability - LYMP2-025 (AID 976). Note: potency is the fitted concentration of half-maximal effect. In a few lines:
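Cytotoxicity read as loss of intracellular ATP (luciferase luminescence) after 24 h compound treatment at 37 C. Uses LYMP2-025 lymphoblastoid cells in 1536-well format; Hill-equation modelling gives AC50; tetraoctylammonium bromide as positive control.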

Records with an inconclusive call do not appear. This is one part of the list. Active and inactive are the calls of the source. Calls come from the whole dose curve; as a rule, active = well fitted curve in the direction sought with a large enough effect; inconclusive = small, poorly fitted or top-dose-only effect, or another doubt; inactive = no such curve, though single readings can be large; an effect the other way counts as inactive or inconclusive.

Sequence of DNA polymerase eta (Homo sapiens) (Q9Y253 whole entry, looked up): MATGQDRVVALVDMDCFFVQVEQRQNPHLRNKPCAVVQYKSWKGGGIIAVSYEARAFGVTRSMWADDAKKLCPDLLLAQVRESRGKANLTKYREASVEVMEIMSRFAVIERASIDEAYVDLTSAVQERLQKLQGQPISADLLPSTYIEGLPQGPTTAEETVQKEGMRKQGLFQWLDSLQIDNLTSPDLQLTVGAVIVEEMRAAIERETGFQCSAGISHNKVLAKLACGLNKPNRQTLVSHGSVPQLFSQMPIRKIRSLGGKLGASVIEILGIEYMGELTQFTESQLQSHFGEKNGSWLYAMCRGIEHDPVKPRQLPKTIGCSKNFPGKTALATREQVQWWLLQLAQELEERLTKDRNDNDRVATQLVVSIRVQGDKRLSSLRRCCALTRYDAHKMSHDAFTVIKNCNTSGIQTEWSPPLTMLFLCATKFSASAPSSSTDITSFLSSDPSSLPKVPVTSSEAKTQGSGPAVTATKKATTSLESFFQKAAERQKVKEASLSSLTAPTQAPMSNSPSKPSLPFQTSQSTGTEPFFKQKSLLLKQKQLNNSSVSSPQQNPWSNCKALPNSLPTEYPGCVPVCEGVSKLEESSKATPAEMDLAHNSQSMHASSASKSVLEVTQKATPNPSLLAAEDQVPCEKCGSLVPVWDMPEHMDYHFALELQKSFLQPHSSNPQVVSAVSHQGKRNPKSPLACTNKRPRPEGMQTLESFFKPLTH
Sequence of Lethal(3)malignant brain tumor-like protein 1 (Homo sapiens) (Q9Y468 whole entry, looked up): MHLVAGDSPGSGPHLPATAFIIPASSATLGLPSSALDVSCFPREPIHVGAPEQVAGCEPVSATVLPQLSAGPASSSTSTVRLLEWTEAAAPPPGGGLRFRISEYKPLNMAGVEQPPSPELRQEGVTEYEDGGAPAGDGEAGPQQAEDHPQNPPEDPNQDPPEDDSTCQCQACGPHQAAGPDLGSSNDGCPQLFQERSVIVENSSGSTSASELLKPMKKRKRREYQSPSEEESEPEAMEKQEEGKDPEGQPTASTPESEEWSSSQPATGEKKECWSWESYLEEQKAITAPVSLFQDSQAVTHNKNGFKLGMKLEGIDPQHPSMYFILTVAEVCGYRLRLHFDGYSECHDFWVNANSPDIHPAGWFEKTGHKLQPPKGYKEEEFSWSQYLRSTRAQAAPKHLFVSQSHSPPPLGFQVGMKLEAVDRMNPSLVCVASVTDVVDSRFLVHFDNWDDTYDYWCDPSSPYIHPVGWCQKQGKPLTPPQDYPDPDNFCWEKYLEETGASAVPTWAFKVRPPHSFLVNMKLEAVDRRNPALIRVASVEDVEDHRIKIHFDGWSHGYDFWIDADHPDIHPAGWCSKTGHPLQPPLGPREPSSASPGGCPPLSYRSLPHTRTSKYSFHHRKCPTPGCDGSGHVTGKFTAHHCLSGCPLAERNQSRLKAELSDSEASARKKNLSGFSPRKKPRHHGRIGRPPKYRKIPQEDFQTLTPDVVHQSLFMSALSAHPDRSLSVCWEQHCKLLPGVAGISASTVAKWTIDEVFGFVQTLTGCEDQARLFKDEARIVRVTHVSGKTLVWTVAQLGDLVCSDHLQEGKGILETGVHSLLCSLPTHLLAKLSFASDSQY
Sequence of Cytochrome P450 2C9 (Homo sapiens) (P11712 whole entry, looked up): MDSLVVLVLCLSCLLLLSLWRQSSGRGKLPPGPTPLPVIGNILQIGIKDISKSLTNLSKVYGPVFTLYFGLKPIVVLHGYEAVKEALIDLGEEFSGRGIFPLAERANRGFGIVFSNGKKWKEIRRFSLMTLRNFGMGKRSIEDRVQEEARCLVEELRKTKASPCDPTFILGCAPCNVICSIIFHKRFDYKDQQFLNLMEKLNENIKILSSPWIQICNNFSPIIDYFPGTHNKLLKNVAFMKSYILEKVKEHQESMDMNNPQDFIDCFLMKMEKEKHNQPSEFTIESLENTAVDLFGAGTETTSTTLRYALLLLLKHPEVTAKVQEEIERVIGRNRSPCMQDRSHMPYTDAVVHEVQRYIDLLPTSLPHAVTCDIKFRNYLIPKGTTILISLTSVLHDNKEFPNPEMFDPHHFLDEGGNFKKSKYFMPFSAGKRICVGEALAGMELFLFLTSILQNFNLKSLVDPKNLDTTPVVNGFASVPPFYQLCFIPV
Sequence of DNA polymerase kappa (Homo sapiens) (Q9UBT6 whole entry, looked up): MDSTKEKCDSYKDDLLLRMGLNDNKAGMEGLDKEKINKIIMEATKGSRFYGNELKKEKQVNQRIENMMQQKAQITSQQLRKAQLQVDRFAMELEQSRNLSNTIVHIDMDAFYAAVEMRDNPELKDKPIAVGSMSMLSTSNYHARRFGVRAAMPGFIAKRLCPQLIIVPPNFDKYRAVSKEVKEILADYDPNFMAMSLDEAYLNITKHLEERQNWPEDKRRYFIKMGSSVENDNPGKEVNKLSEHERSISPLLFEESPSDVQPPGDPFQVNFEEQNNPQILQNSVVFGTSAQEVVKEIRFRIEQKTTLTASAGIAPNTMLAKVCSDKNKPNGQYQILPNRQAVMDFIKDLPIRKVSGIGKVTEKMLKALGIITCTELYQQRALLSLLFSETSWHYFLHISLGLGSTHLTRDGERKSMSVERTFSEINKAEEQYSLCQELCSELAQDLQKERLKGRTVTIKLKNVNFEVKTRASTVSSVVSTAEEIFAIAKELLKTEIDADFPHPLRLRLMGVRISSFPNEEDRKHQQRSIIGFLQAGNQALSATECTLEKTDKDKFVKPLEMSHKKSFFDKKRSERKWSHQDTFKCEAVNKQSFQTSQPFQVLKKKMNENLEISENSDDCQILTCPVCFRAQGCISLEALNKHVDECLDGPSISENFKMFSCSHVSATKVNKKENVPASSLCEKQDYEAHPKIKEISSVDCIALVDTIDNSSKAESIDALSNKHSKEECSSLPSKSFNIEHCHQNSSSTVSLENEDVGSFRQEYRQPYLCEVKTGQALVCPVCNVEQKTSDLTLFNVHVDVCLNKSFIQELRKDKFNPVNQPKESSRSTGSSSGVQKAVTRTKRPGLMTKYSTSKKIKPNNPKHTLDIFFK

`CCN1C[C@@]2(COC)[C@H](O)C[C@H](OC)[C@@]34[C@@H]5C[C@@]6(O)[C@H](OC(=O)c7ccccc7)[C@H]5[C@@](OC(C)=O)([C@H]([C@@H](OC)[C@H]23)[C@H]14)[C@H](O)[C@@H]6OC`: the Potency entry in [1] is “inactive”.

Turning to `Cc1cc(/C=C2/C(=O)NC(=O)N(Cc3ccco3)C2=O)c(C)n1-c1ccc(C(=O)O)cc1`, the Potency is 9.47 µM (active) in test [2], 18.9 µM (active) in [3] and 60.1 µM (active) in test [4].

As to `C=CC(=O)OCC(CO)(COC(=O)C=C)COC(=O)C=C`, the Potency in test [5] is 5.01 µM (active); in test [6], 5.01 µM (active); in test [7] it was 3.98 µM (active); in test [8], 3.98 µM (active); in [9], 5.01 µM (active); in [10], 5.01 µM (active). The Potency in [11] is 3.98 µM (active); in [12] it was 3.98 µM (active); in test [13] it was 3.16 µM (active); in [14] it was 6.31 µM (active); in test [15], 3.98 µM (active); in test [16] it was 5.01 µM (active).

In the case of `O=Nc1ccc(Nc2ccccc2)cc1`, the Potency in test [17] was 10 µM (active); in [18], 7.94 µM (active); in [19], 7.94 µM (active); in test [20], 10 µM (active); in test [5], 5.01 µM (active); in test [6], 7.94 µM (active). Besides, the Potency in test [7] is 5.01 µM (active); in [8], 7.94 µM (active); in test [9] it was 6.31 µM (active); in [10], 6.31 µM (active); in test [11], 3.98 µM (active); in test [12], 5.01 µM (active). The Potency is 2.51 µM (active) in [13], 6.31 µM (active) in test [14], 7.94 µM (active) in [15] and 12.6 µM (active) in [16].
